In all, about 390,000 compounds went through this assay and about 4,000 (1%) were called active. Roughly 7% stayed inconclusive and do not appear here. Calls follow the shape of the dose curve; as a rule, active = well fitted inhibition curve with a large enough effect; inconclusive = small, poorly fitted or top-dose-only effect, or another doubt; inactive = no such curve, though single readings can be large or run the other way. The entries come from a sample that favours actives as a whole. Entries that show only a call come without a potency.
molecular target: DNA polymerase iota (Homo sapiens) (UniProt Q9UNA4); assay: qHTS for Inhibitors of Polymerase Iota; settings: Pol iota fluorescent replication assay, 10 min; series mostly up to 115 µM
Sequence (Q9UNA4 whole entry, looked up): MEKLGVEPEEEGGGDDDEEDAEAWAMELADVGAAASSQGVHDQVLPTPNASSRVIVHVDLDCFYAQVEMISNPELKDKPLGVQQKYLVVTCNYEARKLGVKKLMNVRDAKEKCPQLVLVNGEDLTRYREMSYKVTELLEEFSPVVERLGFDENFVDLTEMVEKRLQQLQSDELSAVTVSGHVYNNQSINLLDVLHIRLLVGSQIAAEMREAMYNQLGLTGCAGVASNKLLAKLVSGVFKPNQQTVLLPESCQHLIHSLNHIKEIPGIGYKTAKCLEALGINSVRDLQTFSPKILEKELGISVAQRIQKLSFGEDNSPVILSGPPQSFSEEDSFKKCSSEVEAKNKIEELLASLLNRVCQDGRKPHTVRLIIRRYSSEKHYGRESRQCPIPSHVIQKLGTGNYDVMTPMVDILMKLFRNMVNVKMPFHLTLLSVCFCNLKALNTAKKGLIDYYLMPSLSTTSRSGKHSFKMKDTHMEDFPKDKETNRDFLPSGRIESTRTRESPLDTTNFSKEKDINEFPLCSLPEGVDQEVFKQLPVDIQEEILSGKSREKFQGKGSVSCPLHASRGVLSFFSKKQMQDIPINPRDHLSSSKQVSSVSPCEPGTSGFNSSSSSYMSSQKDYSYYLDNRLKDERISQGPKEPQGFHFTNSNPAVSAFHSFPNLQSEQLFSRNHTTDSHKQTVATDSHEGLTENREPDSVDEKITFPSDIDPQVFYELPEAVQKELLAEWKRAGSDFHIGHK
Text: DNA polymerases, such as Pol iota, are specifically involved in DNA repair. Pol iota specifically plays an important role in translesion synthesis, where the normal high-fidelity DNA polymerases cannot proceed and DNA synthesis stalls. […] Thus, while pol eta's (and most likely iota's) normal function is to protect humans against the deleterious consequences of DNA damage, under certain conditions they can have deleterious effects on human health. As a consequence, we propose to utilize a high throughput replication assay to identify small molecule inhibitors of pol iota.
In a collaboration between the National Institute of Child Health & Human Development (NICHD) and NIH Chemical Genomics Center, a high-throughput, fluorescent screen was developed to screen the NIH Molecular Libraries Small Molecule Repository (MLSMR). This screen is used to identify inhibitors of pol iota.
NIH Chemical Genomics Center [NCGC]
NIH Molecular Libraries Probe Centers Network [MLPCN]
Assay Submitter (PI): Roger Woodgate, NICHD)
Three microliters of reagents (buffer in column 3 and 4 as negative control and 10 nM Pol iota in columns 1, 2, and 5-48) will be dispensed into 1,536-well black solid-bottomed plate. Compounds (23 nL) will be transferred via Kalypsys pin tool equipped with 1536-pin array. The plates will then be incubated for 15 min at room temperature, and 1 µL substrate (50 nM final concentration) will be added to start the reaction and kinetically read twice at 0 min and 10 min on the Viewlux reader.
Potency is read from the fitted curve at half-maximal effect.

Structure (SMILES)	Potency
CCOC(=O)c1ccc(N2C(=O)c3[nH]nc(-c4ccccc4)c3C2c2ccc(C(C)C)cc2)cc1 (stereo not given)	inactive
COc1cc(C2c3cc4c(cc3C(O)C3COC(=O)C23)OCO4)cc(OC)c1OC (stereo not given)	inactive
CC[C@H]1CN2CCc3cc(OC)c(OC)cc3[C@@H]2C[C@@H]1C[C@H]1NCCc2cc(OC)c(OC)cc21	inactive
CC(=O)NBr	inactive
CCCCN1C2CCC1CC(OC(c1ccc(F)cc1)c1ccc(F)cc1)C2 (stereo not given)	inactive
COc1ccc(N2C(=O)/C(=C/c3ccco3)C(=O)NC2=S)cc1	4.47 µM (active)
CC(C)N1C(=S)SC(C)(C)C1n1oc(=O)n(-c2ccc(Cl)c(Cl)c2)c1=O (stereo not given)	inactive
O=C(O)/C=C/c1ccc2c(c1)OCO2	inactive
O=C(C1CCN(S(=O)(=O)c2ccc(Br)s2)CC1)N1CCN(c2ccccc2)CC1	inactive
O=C(NCc1cccs1)c1ccc(Br)o1	inactive
CCN(CC)C(=O)Oc1ccc(Br)cc1C(=O)Nc1ccc(F)c(Cl)c1	inactive
CCOc1ccc(C(NC(=O)c2cc(OC)c(OC)c(OC)c2)c2cc(Cl)c3cccnc3c2O)cc1 (stereo not given)	inactive
O=c1[nH]c(=S)[nH]c(O)c1/C=C1\C=Nc2ccccc21	inactive
Cc1ccc(NC(=O)CN(C)CC(=O)Nc2cccc(F)c2)cc1[N+](=O)[O-]	inactive
CCOP(=O)(OCC)C(Nc1cccc(C)c1)c1ccc(F)cc1 (stereo not given)	inactive
CC1=NNC(=O)C1Cc1c(Cl)cccc1Cl (stereo not given)	inactive
Cc1nnc(NCc2ccccc2)c2c1nnn2Cc1ccc(F)cc1	inactive
CC(C)(C)c1ccc(C(=O)NCc2ccco2)cc1	inactive
CC(CCn1cccn1)NC(=O)CCc1nnc(CCc2ccccc2)o1 (stereo not given)	inactive
CNCC[C@H](Oc1ccc(C(F)(F)F)cc1)c1ccccc1	inactive
S=C(Nc1ccc(Br)cc1Cl)N1CCC2(CC1)OCCO2	inactive
CCOCCCNC(=O)c1c(NC(=O)c2nc(SC)ncc2Cl)sc2c1CCCC2	inactive
CC(=O)c1ccc(OC(=O)N2CCOCC2)cc1	inactive
O=C(O)c1cc[c]([Sb](=[O])([OH])[OH])cc1[N+](=O)[O-]	1 µM (active)
CC(=O)c1c(O)c(C)c(O)c(Cc2c(O)c3c(c(C(=O)/C=C/c4ccccc4)c2O)OC(C)(C)C=C3)c1O	50.1 µM (active)
Cc1ccc(C)c(NS(=O)(=O)c2ccc(OCC(=O)NCc3cccnc3)cc2)c1	inactive
CCCCOP(=O)(c1ccc(N(C)C)cc1)C(O)c1cc(OC)ccc1OC (stereo not given)	inactive
Cc1cc(/C=C2/C(=O)NC(=O)N(Cc3ccco3)C2=O)c(C)n1-c1ccc(C(=O)O)cc1	14.1 µM (active)

Structure (SMILES)	Potency
Cn1c(=O)oc2cc(S(=O)(=O)N3CCC(C(=O)Nc4ccc(OC(F)(F)F)cc4)CC3)ccc21	inactive
O=P1(Oc2ccccc2)CC(O)C(O)C(COCc2ccccc2)O1 (stereo not given)	inactive
O=c1c2ccccc2nc(/C=C/c2ccco2)n1-c1ccccc1O	44.7 µM (active)
Cc1ncoc1C(=O)NCCC(c1ccccc1)c1ccccc1	inactive
O=C1NC(=O)N(Cc2ccco2)C(=O)/C1=C\c1cccn1CCOc1ccccc1	22.4 µM (active)
Cc1ccc(NC(=O)O/N=C/c2cccc([N+](=O)[O-])c2)cc1	inactive
O=c1c2ccccc2nc(/C=C/c2ccc(F)cc2)n1-c1ccccc1O	inactive
O=S(=O)(Nc1ccc2[nH]ncc2c1)c1ccccc1Cl	inactive
O=C1CC(=O)N(Cc2ccccc2)C(=O)N1CCCCCCN1C(=O)CC(=O)N(Cc2ccccc2)C1=O	17.8 µM (active)
c1csc(-c2nnc(COc3ccc4c(c3)OCO4)o2)c1	inactive
O=C(Oc1ccc2c(c1)CCC2)N1CCOCC1	inactive
CCc1ccccc1NC(=O)c1sc2nc3c(cc2c1N)CN(Cc1ccccc1)CC3	inactive
Cc1ccccc1NC(=O)c1c(NC(=O)c2ccccc2F)sc2c1CCC(C)C2 (stereo not given)	inactive
O=C1c2ccccc2NC(c2ccccc2O)N1NS(=O)(=O)c1ccccc1 (stereo not given)	inactive
N#Cc1c(Cl)c(Cl)c(Cl)c(C#N)c1Cl	1.58 µM (active)
O=C1NC(=O)N(Cc2ccco2)C(=O)/C1=C\c1ccc(-c2ccc(F)cc2)o1	11.2 µM (active)
CC(C)(C)c1ccc(CN2C(=O)CN=C(c3ccccc3)c3ccccc32)cc1	inactive
O=C1NC(=O)N(c2ccccc2)C(=O)/C1=C/c1ccc([N+](=O)[O-])s1	11.2 µM (active)
CCOC(=O)C(NS(=O)(=O)c1ccc(C)cc1)(C(F)(F)F)P(=O)(OCC(C)C)OCC(C)C (stereo not given)	inactive
O=C(CN1CCCC1=O)NCCc1ccccc1	inactive
O=C(c1ccccc1[N+](=O)[O-])N1CCC2(CC1)OCCO2	inactive
CCOC(=O)c1ncn2c1[C@@H]1CCCN1C(=O)c1cc(OC)ccc1-2	inactive
Cn1cc(/C=C/c2nc3ccccc3c(=O)n2-c2ccccc2)c2ccccc21	inactive
CO[C@H]1[C@@H](O)[C@@H](C)O[C@H](O[C@H]2[C@H](Oc3cccc4c(O)c5c(=O)oc6ccc(C)c7c(=O)oc(c34)c5c67)O[C@H](C)[C@H](O)[C@@H]2O)[C@@H]1O	20 µM (active)
O=C1C=C(NS(=O)(=O)c2ccccc2)C(=O)c2ccccc21	inactive
O=[N+]([O-])c1ccc(Cl)c(Cl)c1	inactive
COc1cc([C@@H]2c3cc4c(cc3[C@H](OC(C)=O)[C@H]3COC(=O)[C@H]23)OCO4)cc(OC)c1OC	inactive

Source: PubChem BioAssay AID588590 (National Center for Advancing Translational Sciences (NCATS), 2011)
